The supplement of paper PMC6897291
Where a name gives a salt, the structure may show the parent alone.

What was measured:
RIVA [1] = test: growth inhibition by drug plus 177Lu-lilotomab satetraxetan (1 - RLU/untreated control) (fraction); higher = stronger inhibition; conditions: 177Lu-lilotomab satetraxetan 0.5 ug/ml
Summary of the method: (§1)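 Plates pre-printed with the Selleck Cambridge Cancer Compound library at 10/100 nM (RIVA) or 10/1,000 nM (U-2932) received 3,000 cells/well. These cells had been washed after 18 h untreated or with a radiolabelled anti-CD37 antibody conjugate (~600 MBq/mg; 0.5 µg/ml RIVA, 1 µg/ml U-2932). Growth inhibition was obtained from RealTime-Glo luminescence in relation to untreated no-drug wells. Each daily read from day 3, taken after 1 h at 37°C, was converted as 1 − RLU/mean of 48 such wells per plate.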

U-2932 [2] = test: growth inhibition by drug alone (1 - RLU/untreated control) (fraction); higher = stronger inhibition; conditions: 177Lu-lilotomab satetraxetan 0 ug/ml
Summary of the method: as §1

RIVA [3] = test: as above; conditions: 177Lu-lilotomab satetraxetan 0 ug/ml
Summary of the method: as §1

U-2932 [4] = test: growth inhibition by drug plus 177Lu-lilotomab satetraxetan (1 - RLU/untreated control) (fraction); higher = stronger inhibition; conditions: 177Lu-lilotomab satetraxetan 1 ug/ml
Summary of the method: as §1

Structure (SMILES): CN(C)CCOc1ccc(/C(=C(/CCCl)c2ccccc2)c2ccccc2)cc1 [Toremifene Citrate (Fareston, Acapodene)]
- growth inhibition by drug plus 177Lu-lilotomab satetraxetan (RIVA [1]; 100 nM, time (day): 5): 0.713
- growth inhibition by drug plus 177Lu-lilotomab satetraxetan (RIVA [1]; 100 nM, time (day): 6): 0.72

Structure (SMILES): CC(=O)[C@]1(O)Cc2c(O)c3c(c(O)c2[C@@H](O[C@H]2C[C@H](N)[C@H](O)[C@H](C)O2)C1)C(=O)c1ccccc1C3=O [Idarubicin HCl]
- growth inhibition by drug alone (U-2932 [2]; 10 nM, time (day): 3): 0.517
- growth inhibition by drug alone (U-2932 [2]; 10 nM, time (day): 4): 0.599
- growth inhibition by drug alone (U-2932 [2]; 10 nM, time (day): 5): 0.684
- growth inhibition by drug alone (U-2932 [2]; 10 nM, time (day): 6): 0.751
- growth inhibition by drug alone (U-2932 [2]; 1000 nM, time (day): 3): 0.962
- growth inhibition by drug alone (U-2932 [2]; 1000 nM, time (day): 4): 0.973
- growth inhibition by drug alone (U-2932 [2]; 1000 nM, time (day): 5): 0.977
- growth inhibition by drug alone (U-2932 [2]; 1000 nM, time (day): 6): 0.98
- growth inhibition by drug alone (RIVA [3]; 10 nM, time (day): 3): 0.685
- growth inhibition by drug alone (RIVA [3]; 10 nM, time (day): 4): 0.744
- growth inhibition by drug alone (RIVA [3]; 10 nM, time (day): 5): 0.786
- growth inhibition by drug alone (RIVA [3]; 10 nM, time (day): 6): 0.827
- growth inhibition by drug alone (RIVA [3]; 100 nM, time (day): 3): 0.781
- growth inhibition by drug alone (RIVA [3]; 100 nM, time (day): 4): 0.825
- growth inhibition by drug alone (RIVA [3]; 100 nM, time (day): 5): 0.851
- growth inhibition by drug alone (RIVA [3]; 100 nM, time (day): 6): 0.883
- growth inhibition by drug plus 177Lu-lilotomab satetraxetan (U-2932 [4]; 10 nM, time (day): 3): 0.584
- growth inhibition by drug plus 177Lu-lilotomab satetraxetan (U-2932 [4]; 10 nM, time (day): 4): 0.712
- growth inhibition by drug plus 177Lu-lilotomab satetraxetan (U-2932 [4]; 10 nM, time (day): 5): 0.817
- growth inhibition by drug plus 177Lu-lilotomab satetraxetan (U-2932 [4]; 10 nM, time (day): 6): 0.881
- growth inhibition by drug plus 177Lu-lilotomab satetraxetan (U-2932 [4]; 1000 nM, time (day): 3): 0.972
- growth inhibition by drug plus 177Lu-lilotomab satetraxetan (U-2932 [4]; 1000 nM, time (day): 4): 0.979
- growth inhibition by drug plus 177Lu-lilotomab satetraxetan (U-2932 [4]; 1000 nM, time (day): 5): 0.981
- growth inhibition by drug plus 177Lu-lilotomab satetraxetan (U-2932 [4]; 1000 nM, time (day): 6): 0.985
- growth inhibition by drug plus 177Lu-lilotomab satetraxetan (RIVA [1]; 10 nM, time (day): 3): 0.924
- growth inhibition by drug plus 177Lu-lilotomab satetraxetan (RIVA [1]; 10 nM, time (day): 4): 0.947
- growth inhibition by drug plus 177Lu-lilotomab satetraxetan (RIVA [1]; 10 nM, time (day): 5): 0.964
- growth inhibition by drug plus 177Lu-lilotomab satetraxetan (RIVA [1]; 10 nM, time (day): 6): 0.971
- growth inhibition by drug plus 177Lu-lilotomab satetraxetan (RIVA [1]; 100 nM, time (day): 3): 0.831
- growth inhibition by drug plus 177Lu-lilotomab satetraxetan (RIVA [1]; 100 nM, time (day): 4): 0.89
- growth inhibition by drug plus 177Lu-lilotomab satetraxetan (RIVA [1]; 100 nM, time (day): 5): 0.913
- growth inhibition by drug plus 177Lu-lilotomab satetraxetan (RIVA [1]; 100 nM, time (day): 6): 0.939

Structure (SMILES): CC1(C)CCC(c2ccc(Cl)cc2)=C(CN2CCN(c3ccc(C(=O)NS(=O)(=O)c4ccc(N[C@H](CCN5CCOCC5)CSc5ccccc5)c(S(=O)(=O)C(F)(F)F)c4)cc3)CC2)C1 [ABT-263 (Navitoclax)]
- growth inhibition by drug alone (U-2932 [2]; 10 nM, time (day): 3): -0.00418
- growth inhibition by drug alone (U-2932 [2]; 10 nM, time (day): 4): -0.0018
- growth inhibition by drug alone (U-2932 [2]; 10 nM, time (day): 5): -0.0135
- growth inhibition by drug alone (U-2932 [2]; 10 nM, time (day): 6): 0.024
- growth inhibition by drug alone (U-2932 [2]; 1000 nM, time (day): 3): 0.0839
- growth inhibition by drug alone (U-2932 [2]; 1000 nM, time (day): 4): 0.635
- growth inhibition by drug alone (U-2932 [2]; 1000 nM, time (day): 5): 0.85
- growth inhibition by drug alone (U-2932 [2]; 1000 nM, time (day): 6): 0.894
- growth inhibition by drug alone (RIVA [3]; 10 nM, time (day): 3): 0.116
- growth inhibition by drug alone (RIVA [3]; 10 nM, time (day): 4): 0.0668
- growth inhibition by drug alone (RIVA [3]; 10 nM, time (day): 5): 0.0479
- growth inhibition by drug alone (RIVA [3]; 10 nM, time (day): 6): -0.0157
- growth inhibition by drug alone (RIVA [3]; 100 nM, time (day): 3): 0.977
- growth inhibition by drug alone (RIVA [3]; 100 nM, time (day): 4): 0.976
- growth inhibition by drug alone (RIVA [3]; 100 nM, time (day): 5): 0.975
- growth inhibition by drug alone (RIVA [3]; 100 nM, time (day): 6): 0.974
- growth inhibition by drug plus 177Lu-lilotomab satetraxetan (U-2932 [4]; 10 nM, time (day): 3): -0.0296
- growth inhibition by drug plus 177Lu-lilotomab satetraxetan (U-2932 [4]; 10 nM, time (day): 4): -0.00166
- growth inhibition by drug plus 177Lu-lilotomab satetraxetan (U-2932 [4]; 10 nM, time (day): 5): 0.0241
- growth inhibition by drug plus 177Lu-lilotomab satetraxetan (U-2932 [4]; 10 nM, time (day): 6): 0.15
- growth inhibition by drug plus 177Lu-lilotomab satetraxetan (U-2932 [4]; 1000 nM, time (day): 3): 0.115
- growth inhibition by drug plus 177Lu-lilotomab satetraxetan (U-2932 [4]; 1000 nM, time (day): 4): 0.591
- growth inhibition by drug plus 177Lu-lilotomab satetraxetan (U-2932 [4]; 1000 nM, time (day): 5): 0.816
- growth inhibition by drug plus 177Lu-lilotomab satetraxetan (U-2932 [4]; 1000 nM, time (day): 6): 0.904
- growth inhibition by drug plus 177Lu-lilotomab satetraxetan (RIVA [1]; 10 nM, time (day): 3): 0.568
- growth inhibition by drug plus 177Lu-lilotomab satetraxetan (RIVA [1]; 10 nM, time (day): 4): 0.593
- growth inhibition by drug plus 177Lu-lilotomab satetraxetan (RIVA [1]; 10 nM, time (day): 5): 0.605
- growth inhibition by drug plus 177Lu-lilotomab satetraxetan (RIVA [1]; 10 nM, time (day): 6): 0.604
- growth inhibition by drug plus 177Lu-lilotomab satetraxetan (RIVA [1]; 100 nM, time (day): 3): 0.984
- growth inhibition by drug plus 177Lu-lilotomab satetraxetan (RIVA [1]; 100 nM, time (day): 4): 0.983
- growth inhibition by drug plus 177Lu-lilotomab satetraxetan (RIVA [1]; 100 nM, time (day): 5): 0.983
- growth inhibition by drug plus 177Lu-lilotomab satetraxetan (RIVA [1]; 100 nM, time (day): 6): 0.983

Structure (SMILES): O=C(O)C(=O)O.[NH-]C1CCCCC1[NH-].[Pt+2] (stereo not drawn) [Oxaliplatin (Eloxatin)]
- growth inhibition by drug alone (U-2932 [2]; 10 nM, time (day): 3): 0.138
- growth inhibition by drug alone (U-2932 [2]; 10 nM, time (day): 4): 0.113
- growth inhibition by drug alone (U-2932 [2]; 10 nM, time (day): 5): -0.0491
- growth inhibition by drug alone (U-2932 [2]; 10 nM, time (day): 6): -0.0738
- growth inhibition by drug alone (U-2932 [2]; 1000 nM, time (day): 3): 0.613
- growth inhibition by drug alone (U-2932 [2]; 1000 nM, time (day): 4): 0.565
- growth inhibition by drug alone (U-2932 [2]; 1000 nM, time (day): 5): 0.489
- growth inhibition by drug alone (U-2932 [2]; 1000 nM, time (day): 6): 0.46
- growth inhibition by drug alone (RIVA [3]; 10 nM, time (day): 3): 0.335
- growth inhibition by drug alone (RIVA [3]; 10 nM, time (day): 4): 0.288
- growth inhibition by drug alone (RIVA [3]; 10 nM, time (day): 5): 0.293
- growth inhibition by drug alone (RIVA [3]; 10 nM, time (day): 6): 0.22
- growth inhibition by drug alone (RIVA [3]; 100 nM, time (day): 3): -0.171
- growth inhibition by drug alone (RIVA [3]; 100 nM, time (day): 4): -0.0865
- growth inhibition by drug alone (RIVA [3]; 100 nM, time (day): 5): -0.121
- growth inhibition by drug alone (RIVA [3]; 100 nM, time (day): 6): -0.155
- growth inhibition by drug plus 177Lu-lilotomab satetraxetan (U-2932 [4]; 10 nM, time (day): 3): 0.123
- growth inhibition by drug plus 177Lu-lilotomab satetraxetan (U-2932 [4]; 10 nM, time (day): 4): 0.163
- growth inhibition by drug plus 177Lu-lilotomab satetraxetan (U-2932 [4]; 10 nM, time (day): 5): 0.223
- growth inhibition by drug plus 177Lu-lilotomab satetraxetan (U-2932 [4]; 10 nM, time (day): 6): 0.284
- growth inhibition by drug plus 177Lu-lilotomab satetraxetan (U-2932 [4]; 1000 nM, time (day): 3): 0.675
- growth inhibition by drug plus 177Lu-lilotomab satetraxetan (U-2932 [4]; 1000 nM, time (day): 4): 0.638
- growth inhibition by drug plus 177Lu-lilotomab satetraxetan (U-2932 [4]; 1000 nM, time (day): 5): 0.604
- growth inhibition by drug plus 177Lu-lilotomab satetraxetan (U-2932 [4]; 1000 nM, time (day): 6): 0.608
- growth inhibition by drug plus 177Lu-lilotomab satetraxetan (RIVA [1]; 10 nM, time (day): 3): 0.6
- growth inhibition by drug plus 177Lu-lilotomab satetraxetan (RIVA [1]; 10 nM, time (day): 4): 0.598
- growth inhibition by drug plus 177Lu-lilotomab satetraxetan (RIVA [1]; 10 nM, time (day): 5): 0.621
- growth inhibition by drug plus 177Lu-lilotomab satetraxetan (RIVA [1]; 10 nM, time (day): 6): 0.626
- growth inhibition by drug plus 177Lu-lilotomab satetraxetan (RIVA [1]; 100 nM, time (day): 3): 0.453
- growth inhibition by drug plus 177Lu-lilotomab satetraxetan (RIVA [1]; 100 nM, time (day): 4): 0.516
- growth inhibition by drug plus 177Lu-lilotomab satetraxetan (RIVA [1]; 100 nM, time (day): 5): 0.534
- growth inhibition by drug plus 177Lu-lilotomab satetraxetan (RIVA [1]; 100 nM, time (day): 6): 0.531
